Bioassay records: PubChem BioAssay, National Center for Advancing Translational Sciences (NCATS)
Hits are enriched below; roughly 19% of the tested compounds scored in any of these assays.
HT1080NT lethal – qHTS for induction of synthetic lethality in tumor cells producing 2HG: qHTS for the HT-1080-NT fibrosarcoma cell line | HT-1080-NT fibrosarcoma viability, CellTiter-Glo ATP luminescence, 48 h | hit rate 1.6% among 360,000 | Potency, µM (series often up to 46.1 µM), for inactives: at the highest dose activity, negative = less viability, actives largely listed as cytotoxic;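 also: NT is the 2HG producing partner of a matched IDH1 knockdown line; 0% = DMSO-treated cells and -100% = media-only wells without cells; nearly all actives have a fitted effect of over 55% in size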
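Compounds were tested in concentration-response format on HT-1080-NT cells for 48 hours at 37 degrees C. Cell viability came from CellTiter-Glo luminescence; curves were classified by r2, response magnitude and activity.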
KB-3-1 tox – qHTS assay for MDR1-selective chemotherapeutics: Primary screen using the parental adenocarcinoma cell KB-3-1; KB-3-1 viability, CellTiter-Glo ATP luminescence, 72 h; Potency, µM (highest dose often 46.1 µM), most hits filed as cytotoxic; hit rate 1.4% among 400,000; AID 1347075, 2019; also: nearly all actives have a fitted effect of over 60% in size
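KB-3-1 cells, DMEM (no phenol red) + 10% FBS; compound by pin transfer, 72 h, 37 °C. Readout: CellTiter-Glo luminescence after 10 min. Data normalized, curve-fitted.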
HT1080 IDH1KD tx – qHTS for induction of synthetic lethality in tumor cells producing 2HG: qHTS for the HT-1080-IDH1KD cell line. Potency, µM (highest dose often 46.1 µM), for the others: at the top dose activity, negative = toxicity, usual class: cytotoxic. hit rate 2% among 360,000. HT-1080 IDH1 knockdown viability, ATP luminescence, 48 h;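 also: 0% = DMSO wells and -100% = cell-free medium wells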
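Cytotoxicity counter-line: IDH1KD HT-1080, 48 h, CellTiter-Glo. Curves classed by r2, magnitude and activity.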
KB-V1 MDR tox – qHTS assay for MDR1-selective chemotherapeutics: Primary screen using the drug-selected MDR subline cells KB-V1. AID 1347076, 2019. hit rate 3.4% among 400,000. KB-V1 MDR cells viability, CellTiter-Glo, 72 h. Potency, µM (doses to about 46.1 µM), actives largely listed as cytotoxic; also: nearly all actives have a fitted effect of over 60% in size
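KB-V1 cells (P-gp-expressing MDR subline of KB-3-1) in phenol-red-free DMEM with 10% FBS were exposed to library compounds over a concentration series for 72 h at 37 degrees C. Viability read by CellTiter-Glo luminescence; concentration-effect curves fitted after normalization.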
TDP1 cell noCPT – qHTS for Inhibitors of human tyrosyl-DNA phosphodiesterase 1 (TDP1): qHTS in cells in absence of CPT; DT40 Tdp1-/- hTDP1 cells, no CPT, ATP luminescence, 48 h; Potency, µM (highest dose often 46.2 µM), for inactives: at the highest dose activity change, negative = growth inhibition, actives largely listed as inhibitors; hit rate 15% among 420,000; also: nearly all actives have a fitted effect of over 55% in size
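Stably hTDP1-transfected Tdp1-null chicken DT40 cells were treated with library compounds minus camptothecin and grown for at least 48 hr at 37 °C, after which cellular ATP was quantified by luminescence.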
TDP1 cell CPT – qHTS for Inhibitors of human tyrosyl-DNA phosphodiesterase 1 (TDP1): qHTS in cells in presence of CPT; chicken DT40 Tdp1-/-;hTDP1 cells + 20 nM CPT, ATP luminescence, 48 h; Potency, µM (top dose mostly 46.2 µM), for inactives: at the top dose activity change, negative = growth inhibition, most hits filed as inhibitors; hit rate 12% among 420,000; AID 686979, 2013; also: nearly all actives have a fitted effect of over 55% in size
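Cell growth measured by CellTiter-Glo luminescence after a minimum 48 h, 37 C compound exposure with 20 nM CPT in Tdp1-knockout DT40 cells stably expressing hTDP1, seeded 400/well; qHTS titration format.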
* marks the source's active call; other numbers are inactive results. Calls follow the shape of the dose curve; as a rule, active = well fitted curve in the direction sought with a large enough effect; inconclusive = small, poorly fitted or top-dose-only effect, or another doubt; inactive = no such curve, though single readings can be large; an effect the other way counts as inactive or inconclusive. Unless noted, % is scaled to controls: 0 for no effect and ±100 for the full control effect; potency is read from the fitted curve at half-maximal effect.

Results for c1ccc(Nc2c(-c3c[nH]c4ccccc34)nc3ccccn23)cc1 ?
KB-3-1 tox: inactive; KB-V1 MDR tox: inactive; TDP1 cell noCPT: 12µM*; TDP1 cell CPT: 15µM*

How did Cc1ccc(Sc2c([N+](=O)[O-])c(=O)n(C)c3ccccc23)cc1 do in these assays?
HT1080NT lethal: 4%; KB-3-1 tox: inconclusive; HT1080 IDH1KD tx: 7%; KB-V1 MDR tox: inactive; TDP1 cell noCPT: 13µM*; TDP1 cell CPT: 15µM*

What do the screens show for `O=C(CN1c2cccc3cccc(c23)S1(=O)=O)NC1CCCCC1`?
HT1080NT lethal: 6%; KB-3-1 tox: inactive; HT1080 IDH1KD tx: 8%; KB-V1 MDR tox: 21µM*; TDP1 cell noCPT: -21%; TDP1 cell CPT: inconclusive

Results for Cc1ccc(C(=O)COC(=O)c2cn3ccccc3n2)cc1 ?
HT1080NT lethal: 4%; KB-3-1 tox: inactive; HT1080 IDH1KD tx: 8%; KB-V1 MDR tox: inconclusive; TDP1 cell noCPT: 0%; TDP1 cell CPT: 1%

Results for CCN(CC)CCCNC(=O)c1oc2ccc(S(=O)(=O)N3CC(C)CC(C)C3)cc2c1C (stereo not given) ?
HT1080NT lethal: inconclusive; KB-3-1 tox: inactive; HT1080 IDH1KD tx: 26µM*; KB-V1 MDR tox: inconclusive; TDP1 cell noCPT: 18µM*; TDP1 cell CPT: inconclusive

Results for Cc1ccc(S(=O)(=O)n2ccc3c(OCCOCCNCc4ccc(F)cc4)cccc32)cc1 ?
HT1080NT lethal: 16µM*; KB-3-1 tox: inconclusive; HT1080 IDH1KD tx: 21µM*; KB-V1 MDR tox: inconclusive; TDP1 cell noCPT: 18µM*; TDP1 cell CPT: inconclusive

Results for Cc1ccc(C)c(NC(=O)Cn2c(=O)n(Cc3ccco3)c(=O)c3oc4ccccc4c32)c1 ?
KB-3-1 tox: inactive; KB-V1 MDR tox: inactive; TDP1 cell noCPT: 10µM*; TDP1 cell CPT: 16µM*

How did N#C/C(=C(/O)c1cc2ccccc2o1)c1nc2ccccc2s1 do in these assays?
HT1080NT lethal: 0%; KB-3-1 tox: 21µM*; HT1080 IDH1KD tx: 6%; KB-V1 MDR tox: inconclusive; TDP1 cell noCPT: 13µM*; TDP1 cell CPT: inconclusive

What do the screens show for `O=C(O)C(Cc1ccccc1N(CCO)CCO)N1C(=O)c2ccccc2C1=O` (stereo not given)?
HT1080NT lethal: 1%; KB-3-1 tox: inconclusive; HT1080 IDH1KD tx: 5%; KB-V1 MDR tox: inactive; TDP1 cell noCPT: -12%; TDP1 cell CPT: 10%

How did O=C(NCc1ccc2c(c1)CCN2C(=O)c1ccncc1)c1ccc(Cl)cc1 do in these assays?
KB-3-1 tox: inactive; KB-V1 MDR tox: inconclusive; TDP1 cell noCPT: inconclusive; TDP1 cell CPT: inconclusive

How did Cc1ccc(NC(=O)CN2C(=O)NC(Cc3c[nH]c4ccccc34)C2=O)cc1 (stereo not given) do in these assays?
HT1080NT lethal: 2%; KB-3-1 tox: inactive; HT1080 IDH1KD tx: -3%; KB-V1 MDR tox: inactive; TDP1 cell noCPT: -29%; TDP1 cell CPT: -8%

How did C=C(C)c1cc2c(ccc3ccc(=O)oc32)o1 do in these assays?
HT1080NT lethal: 16%; KB-3-1 tox: inactive; HT1080 IDH1KD tx: 14%; KB-V1 MDR tox: inactive; TDP1 cell noCPT: 9%; TDP1 cell CPT: 31%

Results for NC(=O)CCCn1c(C(=O)c2ccc(Cl)cc2)c2ccc(C(F)(F)F)cc2[n+]1[O-] ?
HT1080NT lethal: inconclusive; KB-3-1 tox: inconclusive; HT1080 IDH1KD tx: 0%; KB-V1 MDR tox: inactive; TDP1 cell noCPT: -25%; TDP1 cell CPT: -3%
